# Bioassay records deposited in PubChem BioAssay by National Center for Advancing Translational Sciences (NCATS).
# Rows were chosen to be rich in hits. Some 19% of all compounds tested hit in one or more screens of this group.
# HT1080 IDH1KD tx – kills HT-1080 cells with IDH1 knockdown. HT-1080 IDH1 knockdown viability, ATP luminescence, 48 h. Potency, µM (highest dose often 46.1 µM), without a hit: at the top dose activity, negative = toxicity, usual class: cytotoxic. 2% of 360,000 active;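 also: potency is read from the fitted curve at half-maximal effect; 0% = DMSO wells and -100% = cell-free medium wells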
#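 HT-1080-IDH1KD cells (IDH1 knocked down), 750/well in RPMI with 5% FBS, treated with compound 48 h at 37 degrees C. Viability by CellTiter-Glo luminescence, normalised to DMSO and no-cell wells; concentration-response curves classed.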
# IL-1B inflam inh – inflammasome signaling inhibition, IL-1 beta readout. THP-1 LPS/ATP IL-1B secretion, AlphaLISA, 16 h; active compounds read low. activity change, % at 57.5 µM. 4.7% of 360,000 active. AID 743279; in the data active = activity change below about -50%; inconclusive = mostly about -30% to -49%
#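 Secreted IL-1B measured by AlphaLISA bead assay after 16 h compound exposure of THP-1 cells; compounds (final up to 57.5 uM) added 1 h before LPS (250 ng/mL) and ATP (1.25 mM) stimulation; lower signal means less secretion.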
# DT40 TDP1 no CPT – qHTS for Inhibitors of human tyrosyl-DNA phosphodiesterase 1 (TDP1): qHTS in cells in absence of CPT | 15% of 420,000 active | DT40 Tdp1-/- hTDP1 cells, no CPT, ATP luminescence, 48 h | Potency, µM (series often up to 46.2 µM), for the others: top-dose activity change, negative = growth inhibition, actives largely listed as inhibitors; also: potency is read from the fitted curve at half-maximal effect; nearly all actives have a fitted effect of over 55% in size
#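 Growth kinetics read by CellTiter-Glo luminescence after ≥48 hr at 37 °C. Cells: DT40 Tdp1-/- stably carrying human TDP1, 400 per well, compound exposure in the absence of CPT (DMSO vehicle).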
# HT1080NT lethal – kills 2HG-producing HT-1080-NT fibrosarcoma cells. HT-1080-NT fibrosarcoma viability, CellTiter-Glo ATP luminescence, 48 h. Potency, µM (doses to about 46.1 µM), for the others: at the top dose activity, negative = less viability, actives largely listed as cytotoxic. 1.6% of 360,000 active. AID 686970;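 also: NT is the 2HG producing partner of a matched IDH1 knockdown line; potency is read from the fitted curve at half-maximal effect; 0% = DMSO-treated cells and -100% = media-only wells without cells; nearly all actives have a fitted effect of over 55% in size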
#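 Viability by CellTiter-Glo luminescence after 48 h compound exposure at 37C of HT-1080-NT cells (750/well, RPMI, 5% FBS). % activity scaled between DMSO wells and medium-only wells, then curve-fitted and categorized by curve class.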
# TDP1 cell CPT – growth inhibition of DT40 Tdp1-/-;hTDP1 cells with camptothecin (screen for TDP1 inhibitors). Potency, µM (top dose mostly 46.2 µM), inactives show at the highest dose activity change, negative = growth inhibition, usual class: inhibitors. AID 686979. chicken DT40 Tdp1-/-;hTDP1 cells + 20 nM CPT, ATP luminescence, 48 h. 12% of 420,000 active; also: potency is read from the fitted curve at half-maximal effect; nearly all actives have a fitted effect of over 55% in size
#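 Chicken DT40 Tdp1-/- cells stably complemented with human TDP1 were seeded at 400 cells/well in medium containing 20 nM camptothecin, exposed to pin-transferred compounds, and grown at 37 °C for at least 48 hr. Viability was read as ATP luminescence.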
# Active calls of the source: *; ? = inconclusive; / = not tested or not shown; [ ] = dose if it differs, or a comment. Unless noted, calls follow the shape of the dose curve; as a rule, active = well fitted curve in the direction sought with a large enough effect; inconclusive = small, poorly fitted or top-dose-only effect, or another doubt; inactive = no such curve, though single readings can be large; an effect the other way counts as inactive or inconclusive. Unless noted, % is scaled to controls: 0 for no effect and ±100 for the full control effect.
SMILES,HT1080 IDH1KD tx,IL-1B inflam inh,DT40 TDP1 no CPT,HT1080NT lethal,TDP1 cell CPT
CC(=O)NCCNc1nc2c(-c3cccc(C)c3)nnn2c2ccc(Cl)cc12,/,/,21%,/,14%
CNC(=O)c1[nH]cnc1C(=O)NCC(=O)OC(C)(C)C,8%,16,8%,9%,1%
C=CCC[C@@H](Cc1ccc(F)cc1)C(=O)OC[C@@H](NC(=O)[C@H](CC=C)CC(=O)N(CCO)Cc1ccccc1)c1ccccc1,?,-60*,?,?,?
O=C(CC1CCCCC1)N1CCCC(c2nc(-c3ccc(S(=O)(=O)N4CCCC4)cc3)no2)C1 (stereo not drawn),-15%,-77*,16µM*,?,23µM*
COc1cc(OC)c2c(-c3cccc(-c4ccc(NC(C)=O)cc4)c3)cc(=O)oc2c1,0.92µM*,84,5.8µM*,0.52µM*,4.1µM*
COc1ccc(C(=S)N2CCN(c3cccc(Cl)c3)CC2)cc1,-4%,?,-29%,-7%,-2%
CCOC(=O)CN(C(=O)CSc1nnc2c(n1)[nH]c1ccc(F)cc12)c1ccccc1,-18%,?,?,-12%,21µM*
COc1ccccc1CCC(=O)O,/,/,-1%,/,-9%
CCCc1nc(SC2CCCC2)c2c(=O)n(C)c(=O)n(C)c2n1,0%,33,23µM*,3%,23µM*
CCCCCNC(=O)C(c1cc2ccccc2o1)n1c(=O)c(-c2ccccc2)nc2ccccc21 (stereo not drawn),-12%,-8,?,1%,?
COc1ccc(-c2noc(Cn3c(=O)c4ccccc4n(CC(=O)Nc4cccc(C(F)(F)F)c4)c3=O)n2)cc1,/,/,16µM*,/,?
COc1ccc(C(=O)N(Cc2ccco2)Cc2ccccc2F)cc1Cl,/,/,16µM*,/,21µM*
O=C(NCc1nc2ccccc2[nH]1)C1=C[C@H](c2coc3ccccc3c2=O)C[C@H](OCCCCO)O1,-1%,-26,?,0%,21µM*
COc1cc(C(=O)N/N=C/c2ccccn2)cc(OC)c1OC,?,82,4.6µM*,?,3.3µM*
CC(C)c1ccc(NC(=O)CSc2nc(=O)n(CCCN3CCOCC3)c3c2CCCC3)cc1,9%,-10,?,0%,?
CCc1nc2sc3c(c2c(=O)n1CCO)CCC3,0%,35,-9%,-10%,-11%
Cc1ccc(NC(=O)CN(C)C(=O)COC(=O)/C=C/c2cccs2)cc1,5%,-97*,-23%,1%,14%
O=C(Nc1nnc(-c2ccc(Cl)s2)o1)C1CCCCC1,-7%,-13,?,-8%,15µM*
COC(=O)c1ccc(C2CC(=O)Nc3c2c(C)nn3-c2nc(C)cc(C)n2)cc1 (stereo not drawn),/,/,-25%,/,?
CCN[C@@H]1C[C@H](N)[C@@H](OC2OC(CN)=CCC2N)[C@H](O)[C@H]1O[C@H]1OC[C@](C)(O)[C@H](NC)[C@H]1O (stereo partly drawn),/,/,-7%,/,6%
Cc1ccccc1S(=O)(=O)N1C[C@H]2CON(C)[C@H]2C[C@H]1c1cccc(Br)c1,3%,2,?,3%,-20%
CCOc1ccc(NC(=O)c2ccccc2SC)cc1,11%,-20,?,23%,?
O=[N+]([O-])c1ccc(Nc2nc(NCCN3CCOCC3)nc(Nc3ccc(I)cc3)n2)cc1,/,/,4.5µM*,/,7.1µM*
CCc1cccc(NC(=O)c2cc3c(=O)[nH]c4ccccc4c3n2C)c1,/,/,18µM*,/,?
COC(=O)CC1Oc2ccc(Cl)cc2-n2cc(-c3ccc(F)cc3)nc21 (stereo not drawn),/,/,-18%,/,-14%
SMILES,HT1080 IDH1KD tx,IL-1B inflam inh,DT40 TDP1 no CPT,HT1080NT lethal,TDP1 cell CPT
COc1ccc(C(=O)NCCn2cc(SCC(=O)Nc3nnc(C)s3)c3ccccc32)cc1,-5%,-13,?,2%,?
COc1ccc(OC)c(NC(=O)CSc2c3c(nc4cc(Cl)ccc24)CCCC3)c1,/,/,23µM*,/,?
O=C(NCc1ccccc1)C1CCCN(C(=O)NCc2ccccc2)C1 (stereo not drawn),8%,2,4%,2%,1.5µM*
COc1ccc2nc(/N=C(\N)NC(=O)N3c4ccccc4Sc4ccccc43)nc(C)c2c1,-12%,4,16µM*,7%,13µM*
COC(=O)C1(c2ccccc2)NC(c2cccs2)C2C(=O)N(c3ccccc3)C(=O)C21 (stereo not drawn),-11%,17,-7%,5%,-6%
COc1ccc(C(=O)NC(Cn2ccnc2)C(C)(C)C)cc1OC1CCN(C(C)C)CC1 (stereo not drawn),-9%,11,-19%,1%,-8%
CCN1CCN(C(=O)c2cc3nc(-c4ccccc4)cc(C(F)(F)F)n3n2)CC1,0%,-15,-6%,-2%,-18%
COc1cc2c(C#N)c(N3CCc4ccccc4C3)nc(N)c2c(N)n1,?,-54*,21µM*,?,21µM*
COc1ccc(Br)cc1CC1C(=O)Nc2ccccc21 (stereo not drawn),/,/,7.3µM*,/,8.2µM*
CCn1c(=O)c2cc(C(=O)N(CCCOC(C)C)Cc3ccco3)sc2c2ccccc21,/,/,21µM*,/,?
CNNC(=S)Nc1cccc(C(F)(F)F)c1,5%,0,1%,4%,1%
CC1(C)CC[C@]2(C(=O)n3ccnc3)CC[C@]3(C)[C@H](C(=O)C=C4[C@@]5(C)C=C(C#N)C(=O)C(C)(C)[C@@H]5CC[C@]43C)[C@@H]2C1,3.7µM*,-100*,0.65µM*,4.1µM*,0.58µM*
CCC(=O)Nc1ccc2c(c1)Cc1cc([N+](=O)[O-])ccc1-2,-11%,-5,6.5µM*,0%,?
CN(C)/C=C(\C#N)C(=O)Nc1ccc(O)cc1F,10%,14,-16%,3%,-3%
COc1ccc(OC)c(S(=O)(=O)N(C)CC(=O)N2CCN(c3cccc(Cl)c3)CC2)c1,-1%,2,18µM*,-13%,?
CCOC(=O)c1ccc(N2C(=O)c3[nH]nc(-c4ccc(OC)cc4)c3C2c2cccc(O)c2)cc1 (stereo not drawn),/,/,21µM*,/,18µM*
CCOC(=O)c1ccc(N2C(=O)c3n[nH]c(C)c3C2c2cccnc2)cc1 (stereo not drawn),7%,-3,-24%,1%,-26%
COc1ccc(OC)c(NS(=O)(=O)c2c(C)nc3sccn3c2=O)c1,2%,13,?,-5%,-6%
O=c1n2c(c(O)n1C1CCCCC1)C(c1ccccc1)=Nc1ccccc1C2,10%,-5,?,-1%,?
NS(=O)(=O)c1ccc(CNC(=O)c2ccc(C(=O)c3ccccc3)cc2)cc1,0%,-7,?,-2%,-25%
COc1cc(OC)c(OC)cc1CN1CCCC(n2cc(C(=O)N3CCCCC3)nn2)C1 (stereo not drawn),/,/,-9%,/,19%[9.04 µM]
COc1ccc(OCC(=O)N/N=C/c2cccc3cccnc23)cc1,?,128,?,?,?
